# Test results published in the supplement of paper PMC11417369.
# Whole data set: some 25,000 sequences, median “ln(normalized median fluorescence intensity)” near 6.7, cut for the highest 2% near 10. The full list was thinned out, with the highest values kept by preference.
# System: PfHDP1 homeodomain (GST-tagged)
# Experiment: gcPBM binding intensity (ln(normalized median fluorescence intensity)); higher = stronger DNA binding
# Method in brief: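 Probes on an Agilent 4 × 180k array were primer-extended, double-stranded and 36 bp long, taken from intergenic genomic regions, with negative controls added. GST-tagged P. falciparum DNA-binding domains from E. coli, about 25 μg on average, were applied to the array for 1 h in 1× PBS containing 1% milk, 0.2 mg/ml BSA, 0.5% salmon testes DNA and 0.03% Triton X-100. Binding intensity, obtained after Alexa488 anti-GST antibody detection and a 488 nm scan, is the highest Masliner-normalised natural-log median intensity across replicate spots of either probe orientation.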
row,Sequence,gcPBM binding intensity (ln)
1,ATATTATCCCTATTTGCACACAAGAGTAATTTTTTA [CACACA_site3908],10.4
2,ATTTACATTATATTGAATATGCCATATTATATTATT [CACACA_negctrl_site811],6.59
3,CATACCCATAAACACACACACATATATACCTATATA [CACACA_site4745],6.87
4,AAAGAATACAAAATTGCACACATATTGTGAAAATGT [CACACA_site9327],9.59
5,TTCAAAAAAGGAAAGTTGCACTTGATACGCTTATTA [GTGCAC_site9411],7.38
6,TCATTAATCAGGTATGCATGCATAACTATTAAAAAT [TGCATGCA_site90],6.46
7,CATACTCTACATAGATGTACTCATTTAAAAAAAAAA [XGTACX_site6945],6.12
8,TAGATAAAATGAACATGTACTCATCTTAATATATAT [XGTACX_site34],6.23
9,TAATATATATAAACATGTACAAATCAAAAACAAAAG [XGTACX_site4076],7.52
10,TTTTTTTTTTTTAATGCACACAATATATAATATGTA [CACACA_site3694],10.2
11,AATATAAATAAAAACACACACACACCCATATATATA [CACACA_site2267],7.13
12,ATGCATACACTTATATGTACACATTTACATATTATT [XGTACX_site2841],6.93
13,AAATACTGTAAAAAAGCATGCCACTAATAATAATTA [TGCATGCA_site759],6.33
14,TTTTTTTTTTTTTATACACACATTAAAATAAAAAAG [CACACA_site3946],6.74
15,ATATACACATATACATGTACAAATATATATACACAT [XGTACX_site2986],6.9
16,TTAGTAAATACATTTGCACACATTATTTTTTAACAT [CACACA_site5448],10.7
17,ATAAATATTGCGTGCACACACATAATATTTATATAT [CACACA_site7136],10.3
18,AAAGAAAGAAAGAAAAGTACTTAAACTTTTAAAAAT [XGTACX_site8531],6.03
19,TTTAGTTCATACTATGCACACTACGTATATTTTTAA [CACACA_site5484],8.95
20,ATATATATCTTTTGTGTGCACATATATATAATATAT,10.9
21,TATATATGTATATGTGTGCACCTTATTTCTTTTATT [GTGCAC_site9513],9.55
22,TTTTTTTTTGTTAAAGTGCATATATTAAATTTTCCT [GTGCAC_site9677],7.82
23,ATATACATATATATGGGTACATATATTAATATATAT [XGTACX_site8358],6.74
24,TTATTATGTATATATGCACACAATACCCAAAACAAC [CACACA_site80],9.84
25,TTCTTTTTAATGTCGGTGCAACTCCATAAAAACAAA [GTGCAC_site9488],10.9

row,Sequence,gcPBM binding intensity (ln)
1,TATATATAAATATATGTGCACTTTTTATATTTATAT,9.06
2,TTTTCATTTTTCTTTACACACATATATTTATTTATA [CACACA_site7119],7.15
3,TTTATTTTATCATTTGCACACGCACCCCCACATAAA [CACACA_site8007],10.2
4,TCCATATGCAAACTGGTGCACAAGTAGCTTTTATAT,10.8
5,ACATATAAATGATATGTACACACATTTATATATATA [CACACA_site9152],7.4
6,ATATTTATTTATATTACACACATGTGCAATTAAACT [CACACA_site6928],10.7
7,TTTGTCTGCATACGCACACACGTGTACCATCTTATG [CACACA_site4784],7.89
8,ATTTTTTTTTTTTTTTTTTTTTTTTTTTTTTTTTTT [CACACA_negctrl_site1364],7.45
9,TTTCTTCGAAATAGAACACTTGTGCAAAATAAGCAA [XGTACX_negctrl_site361],11.2
10,TATAAAAAATAAAAAGTTTAATGAATATTTCTTTTA [TGCATGCA_negctrl_site379],5.53
11,AATTATGCACAAATCACACATATAAAATAAAAAGTG [CACACA_site4474],11.1
12,AATAAATATATATACACACCCATATATATATATATA [CACACA_site2595],9.48
13,CCTAGAAAAAAGAACTGTACATATATATATAAATAT [XGTACX_site1680],6.65
14,AAAATAAGTAATTACTAATATATAAATTAATAATTA [CACACA_negctrl_site1602],5.84
15,ATTTGTATTGTATATGCACACATAGAACACTTTTTT [CACACA_site9373],9.69
16,ATTTTAAATTTATCTGTGCACAGTATTATATAAGCA [GTGCAC_site9806],10.8
17,TAAATAGATGTTTTATGTACGTATAAATAAAAAAAA [XGTACX_site3412],6.29
18,TTATTTAAATATTGATGTACTCTCCTTATTATAATA [XGTACX_site1240],6.76
19,TAGTATGATAACTTGGGTACATAAATATGGAGTATC [XGTACX_site1296],6.81
20,TATGTGCATATAAACTCACACATTGTATATTACATG [CACACA_site6106],10.9
21,GTTCAATCGGGTGTTACTTCAAACAAGGAACAACAA [TGCATGCA_negctrl_site471],6.16
22,AATATATATATTAGAGTGCACATAATTATTTGCTAA,8.88
23,ATATTTTATTTATATACACACACATATATATATTAT [CACACA_site8177],7.22
24,TTTTTTAAATTTAAAGTGCATTATTATATATTTGTA,8.5
25,TATATCTTATTTAACACACACAAAGAAAATAGAAAA [CACACA_site3732],6.81

row,Sequence,gcPBM binding intensity (ln)
1,TATTTTGAAAAAGTTGCACACAAAATTTAAAAAAAA [CACACA_site8470],9.29
2,GTGCTAAAAGTATATGCACACACATATATATGCACA [CACACA_site8472],10.6
3,ATTAAAAAAATATAAACACACAAAAAAAAAATATAC [CACACA_site1100],7.06
4,TTTATGTGTATGTTTACACACATAAAAAAATATATG [CACACA_site3039],6.54
5,AGGTATATATTACAAGTGCACTGTAAAATTAAAATT,10.5
6,TTACTTGTTTATTTTTTTTTTTTTTTTTTTTTTGTT [TGCATGCA_negctrl_site103],5.62
7,GGCGTATGTGTATATACACACCCACGTATATATATA [CACACA_site9046],8.02
8,ATATTTTTATTAGTAGTGCAATTTAGTGTATATATA [GTGCAC_site9542],10.1
9,ATATAAATATAGTGTGCACACACATAATATATATAT [CACACA_site8713],10.7
10,CACGCGCCCGGACACACACACACACCCATATATATA [CACACA_site5251],6.84
11,TATTGCACAAAATAATTTTATTATACTTTATGTTAG [TGCATGCA_negctrl_site574],10.8
12,CATTATATGATTTATGTGCACATTCATTTATTTTAA,10.8
13,TATCATTGTTCATGCTTGCACTTTTGTTACTGTTCC [GTGCAC_site9425],6.75
14,TTATGTCATAAATGCACACATATATATATACATATA [CACACA_site1588],10.5
15,AATCATAAACATTATGCACACAAAAATAAAAAAAAA [CACACA_site8289],8.58
16,ATTTTTTAAAAAGTAACACACACTCTTATATATAAT [CACACA_site9206],6.64
17,AATATCATCAAACGCACACATACATAAATATATTAT [CACACA_site2174],7.74
18,TTACAACATGAAAATGTGCACATATATATATATATA,10.8
19,TTTTGTTATTTTTGTATGCACTACATATTATTATAT,8.89
20,TAGGTACATAAATTGGTGCAAAGTGTACATATATAT,10.8
21,AATATTTATTTTTTTGCACACATATTTTACATTTTA [CACACA_site3182],10.3
22,TTTTGAAAAAATTTTTATAAAAGAATAAAATTATTA [XGTACX_negctrl_site570],6.06
23,TCATACATTTTCCTTGCACACATTTATAATTAATGT [CACACA_site614],8.95
24,GTTAGGATAGATTAGACATGCACATAAATGCACTTC [TGCATGCA_site561],10.6
25,TTTTATTTAACTCATAATTTTTTAAAAAACAATTAT [XGTACX_negctrl_site19],6.37

row,Sequence,gcPBM binding intensity (ln)
1,TTTTTTATTATTATGTGTACGAATATGTGCATATAA [XGTACX_site1364],9.93
2,TGTGTATTTATAAATACACACCAAATGTTAATATAT [CACACA_site6904],6.9
3,TTATAGAACTATATTGCACACATAATATATATATAT [CACACA_site9042],10.1
4,AATATATCTTATTTAACACACACAAAGAAAATAGAA [CACACA_site9242],7.34
5,AAATAAAATCATAATGTGCGCATATAAATTTGTAGG [GTGCAC_site9662],8.1
6,TATATATATATATGTGCACACATAATAAAAAAAAAA [CACACA_site3830],10.1
7,TGGGTGTAGAACAATTGTACTTTGTAAAAATATAAG [XGTACX_site8464],6.59
8,AGTATAAGCATTATTGTGCACATAATTATAATTTTT,11
9,CTATATAAAAAAATTGCACACATAAATATATACATA [CACACA_site8325],9.87
10,TATTACACATATTATGTGCACATATATAATCAATAT,10.9
11,TAAATATATATATAAGTGCATTATATATATATATAA,9.53
12,TTTTTGTTACCTATTGTGCACTTCATATAAATTAAA,10.9
13,GAAAATAAAATAAATGCATGTAAATTTAATGTAATG [TGCATGCA_site996],6.88
14,AAAAAAAAATACAAAATAGCAATAAATACACAAACG [GTGCAC_negctrl_site707],7.12
15,CATTATGTTGTAAATACACACATACATATACATACA [CACACA_site8143],6.76
16,TATTATTTACTTATTGCACACATATAAAATATATTT [CACACA_site9017],10.2
17,AAAATTAACCGTAACACACACACATATAAATATGTA [CACACA_site7791],6.55
18,AAGGTGGGAAAAAATAGTACACAACAAAAATGTATG [XGTACX_site8741],6.64
19,TTTAACATTTCAGATGTGCACATTTTCCGAACCAGT,10.9
20,AAAAAAAATTATATATGTACTTATTAATCCTTTTAT [XGTACX_site1387],6.11
21,TTATGTTGTAAATGCACACATACATATACGCAGTTT [CACACA_site3015],9.92
22,TCTTTATGTAAGGTCTTCCACAAAAAAATTAAAAAA [TGCATGCA_negctrl_site229],6.21
23,TTGTATTATATTGTATTATGTTTAAATGAAAAAAAA [CACACA_negctrl_site662],6.46
24,AAAAAAAAATTAAACATACACACGTTACTATTTTTA [CACACA_site1687],6.29
